Assay [1] in a line: Confirmation and Secondary Assay for Modulators of Hemoglobin Beta Chain Splicing at IVS2 705 locus (AID 930).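 Note: HeLa cells stably expressing the EGFP-705 splicing reporter; GFP fluorescence per well restored by corrected splicing of the IVS2-705 intron in EGFP; series mostly up to about 46 µM.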 The gist of the method: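 HeLa EGFP-705 reporter; 500 cells/well, o/n 37C 5% CO2; cpd 2 d; 488 ex/500-520 em laser scan; total peak GFP intensity/well. Ref: 500 nM […] antisense PNA.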
The nature of assay [2]: Cell Viability - LYMP2-001 (AID 921). Note: nearly all actives have a fitted effect of over 70% in size. Note: potency is the fitted concentration of half-maximal effect. In short, it runs like this: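 CellTiter-Glo luminescence (intracellular ATP) after 24 hr compound exposure at 37 C, 2500 lymphoblastoid cells/well in complete medium. AC50 fitted with standard Hill equation; tetraoctylammonium bromide positive control.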
Assay [3] can be described thus: MultiTox-Fluor Cytotoxicity Assay - LYMP1-001 - Dead Cells (AID 946). In short, it runs like this:
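LYMP1-001 lymphoblastoid cells (2500/well) treated 16 h at 37 C. Dead-cell protease cleavage of bis-AAF-R110 read at Ex/Em 485/520. Normalized to DMSO and 15 uM tetraoctylammonium bromide; AC50 from Hill fits.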

Assay [4] is described as follows: Cell Viability - LYMP1-002 - Assay at 16 hr (AID 948). In short, it runs like this:
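LYMP1-002 human lymphoblastoid cells, 2500/well; 5 hr 37 C; cpd 16 hr 37 C; CellTiter-Glo 30 min RT; luminescence (ATP). Concentration-response, Hill-fit AC50. Pos ctrl tetraoctylammonium bromide.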

Assay [5] is described as follows: MultiTox-Fluor Cytotoxicity Assay - LYMP1-002 - Live Cells (AID 955). The gist of the method: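 Cells were seeded at 2500 per well and incubated 5 hr. Compounds were then added for 16 hr at 37 C, followed by MultiTox-Fluor reagent for 60 min at room temperature and fluorescence reading of viable-cell protease signal.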
A short description of assay [6]: MultiTox-Fluor Cytotoxicity Assay - LYMP1-003 - Dead Cells (AID 961). Note: nearly all actives have a fitted effect of over 70% in size. Note: potency is the fitted concentration of half-maximal effect. In short, it runs like this: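 LYMP1-003 human lymphoblastoid cells (2500/well) exposed to compound 16 h at 37 C in complete medium; dead-cell protease read with bis-AAF-R110 fluorescence (Ex/Em 485/520) after 60 min at room temperature. Normalized to DMSO and 15 uM tetraoctylammonium bromide; AC50 from Hill fit.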

The nature of assay [7]: MultiTox-Fluor Cytotoxicity Assay - LYMP1-003 - Live Cells (AID 962).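 Note: cytotoxic hits lower the live-cell protease signal.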 In short, it runs like this: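 Acute cytotoxicity is scored as a drop in live-cell protease activity in human lymphoblastoid LYMP1-003 cells after 16 hr compound exposure at 37 C. AC50 values come from Hill-equation modelling of concentration-response data.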
Assay [8] in a line: Cell Viability - LYMP1-003 - Assay at 24 hr (AID 963). The gist of the method: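 Cytotoxicity is scored as a concentration-dependent fall in ATP-linked luciferase signal in human lymphoblastoid LYMP1-003 cells treated 24 hr at 37 C in complete culture medium.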
Assay [9] in a line: Cell Viability - LYMP1-003 - Assay at 40 hr (AID 964). Note: series mostly up to about 92 µM; nearly all actives have a fitted effect of over 60% in size. The gist of the method: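 Luminescent ATP signal (CellTiter-Glo) served as the viability read-out after 40 hr compound treatment of human lymphoblastoid LYMP1-003 cells at 37 C. Decreases in ATP were fitted with the Hill equation to give AC50.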
Assay [10] is described as follows: Cell Viability - LYMP2-003 (AID 965).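 Note: cells exposed to compounds for 24 h before reading; nearly all actives have a fitted effect of over 50% in size.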 Note: potency is the fitted concentration of half-maximal effect. The gist of the method:
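CellTiter-Glo luminescence (cellular ATP) after 24 h compound exposure at 37 C in complete medium; 2500 cells/well, 5 h settling beforehand. Concentration-response fitted to standard Hill equation for AC50. Tetraoctylammonium bromide served as positive control.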

Assay [11] in a line: Cell Viability - LYMP2-004 (AID 966). Note: nearly all actives have a fitted effect of over 65% in size. Note: potency is the fitted concentration of half-maximal effect. The gist of the method:
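qHTS cytotoxicity: human lymphoblastoid line, 24 hr compound treatment, 37 C, complete medium. Viability read as cellular ATP via luciferase luminescence; tetraoctylammonium bromide served as positive control.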

Assay [12] is described as follows: Cell Viability - LYMP2-009 (AID 968). Note: nearly all actives have a fitted effect of over 55% in size. Note: potency is the fitted concentration of half-maximal effect.
Assay [13] is described as follows: MultiTox-Fluor Cytotoxicity Assay - LYMP1-001 - Live Cells (AID 947).
Assay [14] can be described thus: MultiTox-Fluor Cytotoxicity Assay - LYMP1-002 - Dead Cells (AID 960). Note: nearly all actives have a fitted effect of over 60% in size. The gist of the method:
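Cells were plated, rested 5 hr, then treated with compound dilution series for 16 hr at 37 C. After adding substrate reagent and 60 min at room temperature, dead-cell protease fluorescence gave concentration-response curves fitted by the Hill equation.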

Assay [15] is described as follows: Cell Viability - LYMP2-005 (AID 967). Note: series mostly up to about 92 µM. The gist of the method: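 Steps: seed 2500 LYMP2-005 cells/well, incubate 5 h at 37 C, add compound, incubate 24 h at 37 C, add CellTiter-Glo, wait 30 min at RT, read luminescence. Concentration-response data fitted to Hill equation for AC50.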
Assay [16] in a line: qHTS Assay for Identification of Small Molecule Agonists for Thrombopoietin (TPO) Signaling Pathway (AID 917). In short, it runs like this: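 Ba/F3 (mouse) + hTPO receptor + GpIIb-promoter luciferase; IL-3 withdrawn overnight; compound + 26 pM TPO (EC50), 24 hrs, 37 C, 5% CO2; Steadylite luminescence, 10 min RT.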
On the technique in general: Quantitative high-throughput screening tests each substance at several concentrations.

Assay [17] concerns the target Muscarinic acetylcholine receptor M1 (Rattus norvegicus) (UniProt P08482). The experiment in a line: qHTS Assay for Antagonists of Acetylcholine Muscarinic M1 Receptor: Kinetic Measurement of Intracellular Calcium Response (AID 943).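 Note: Fluo-4 calcium signal as peak divided by basal fluorescence over 4 min; series mostly up to about 35 µM; nearly all actives have a fitted effect of over 75% in size.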 The gist of the method:
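Antagonism is measured as inhibition of the carbachol-evoked calcium rise in CHO cells transfected with rat M1. Cells are dye-loaded, exposed to compound for 10 min, then stimulated with 100 nM carbachol (EC80).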

For assay [18] the target is unchanged. Briefly: qHTS Assay for Antagonists of Acetylcholine Muscarinic M1 Receptor: Measurement of IP-One Response (AID 944). Note: nearly all actives have a fitted effect of over 75% in size. In short, it runs like this:
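Antagonist mode with rat M1 receptor transfected into CHO cells. Compound is added first for 10 min, carbachol at its EC80 follows for 30 min, and lysis reagents then allow TR-FRET detection of accumulated IP1.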

Assay [19] concerns the target Pyruvate kinase (Leishmania mexicana) (UniProt Q27686). The experiment in a line: qHTS Validation Assay for Inhibitors of Leishmania Mexicana Pyruvate Kinase (AID 945). The gist of the method: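 Substrate mix (0.5 mM PEP, 0.1 mM ADP, 7 mM MgCl2, 50 mM KCl, pH 7.2 imidazole) received compound by pin tool, then 0.2 nM LmPYK E451W. After 1 h at room temperature, PKLight was added and luminescence measured.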

The target of assay [20] is Pyruvate kinase PKM (Homo sapiens) (UniProt P14618). Briefly: qHTS Assay for Activators of Human Muscle Pyruvate Kinase (AID 954; active = well fitted curve in the direction sought with a large enough effect, not every such curve was filed as active). The gist of the method: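 Compound pinned into substrate mix (0.5 mM PEP, 0.1 mM ADP), then 0.1 nM PKM2 added; 1 h, RT. Stop/detection luciferase reagent added, luminescence read. Normalized to no-inhibition and no-enzyme or reference-inhibitor controls.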
Chain of Pyruvate kinase PKM (Homo sapiens) (P14618 whole entry, looked up): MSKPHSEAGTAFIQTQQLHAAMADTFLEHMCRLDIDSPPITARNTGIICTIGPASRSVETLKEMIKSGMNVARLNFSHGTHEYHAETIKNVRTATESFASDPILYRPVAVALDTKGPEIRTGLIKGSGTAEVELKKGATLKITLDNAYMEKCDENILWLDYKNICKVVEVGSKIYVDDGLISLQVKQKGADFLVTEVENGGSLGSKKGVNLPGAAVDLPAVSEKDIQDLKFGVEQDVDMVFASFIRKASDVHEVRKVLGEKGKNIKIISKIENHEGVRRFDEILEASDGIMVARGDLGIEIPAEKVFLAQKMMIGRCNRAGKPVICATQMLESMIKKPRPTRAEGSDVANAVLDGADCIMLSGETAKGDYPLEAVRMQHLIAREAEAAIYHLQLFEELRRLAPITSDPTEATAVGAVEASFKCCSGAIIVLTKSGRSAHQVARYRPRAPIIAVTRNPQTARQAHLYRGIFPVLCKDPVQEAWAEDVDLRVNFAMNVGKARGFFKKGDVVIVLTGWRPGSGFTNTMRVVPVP

Results filed as inconclusive are left out. Activity calls are given as the source filed them. Unless noted, calls come from the whole dose curve; as a rule, active = well fitted curve in the direction sought with a large enough effect; inconclusive = small, poorly fitted or top-dose-only effect, or another doubt; inactive = no such curve, though single readings can be large; an effect the other way counts as inactive or inconclusive.

In PubChem BioAssay (NCATS) one finds outcome and Potency data, which are given here for 17 compounds.

Chain of Muscarinic acetylcholine receptor M1 (Rattus norvegicus) (P08482 whole entry, looked up): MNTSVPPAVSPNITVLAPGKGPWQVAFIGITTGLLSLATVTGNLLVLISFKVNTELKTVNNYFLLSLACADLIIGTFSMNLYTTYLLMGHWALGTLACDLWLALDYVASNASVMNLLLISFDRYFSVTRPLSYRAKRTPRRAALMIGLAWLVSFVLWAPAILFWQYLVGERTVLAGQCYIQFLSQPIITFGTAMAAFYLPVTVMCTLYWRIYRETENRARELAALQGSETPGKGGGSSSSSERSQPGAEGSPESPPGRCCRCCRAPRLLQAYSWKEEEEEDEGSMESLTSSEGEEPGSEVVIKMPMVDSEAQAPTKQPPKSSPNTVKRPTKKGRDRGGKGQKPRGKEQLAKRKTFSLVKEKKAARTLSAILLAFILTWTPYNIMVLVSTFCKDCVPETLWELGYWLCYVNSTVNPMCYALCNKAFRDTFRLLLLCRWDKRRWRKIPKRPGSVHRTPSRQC
Chain of Pyruvate kinase (Leishmania mexicana) (Q27686 2-499 E452W): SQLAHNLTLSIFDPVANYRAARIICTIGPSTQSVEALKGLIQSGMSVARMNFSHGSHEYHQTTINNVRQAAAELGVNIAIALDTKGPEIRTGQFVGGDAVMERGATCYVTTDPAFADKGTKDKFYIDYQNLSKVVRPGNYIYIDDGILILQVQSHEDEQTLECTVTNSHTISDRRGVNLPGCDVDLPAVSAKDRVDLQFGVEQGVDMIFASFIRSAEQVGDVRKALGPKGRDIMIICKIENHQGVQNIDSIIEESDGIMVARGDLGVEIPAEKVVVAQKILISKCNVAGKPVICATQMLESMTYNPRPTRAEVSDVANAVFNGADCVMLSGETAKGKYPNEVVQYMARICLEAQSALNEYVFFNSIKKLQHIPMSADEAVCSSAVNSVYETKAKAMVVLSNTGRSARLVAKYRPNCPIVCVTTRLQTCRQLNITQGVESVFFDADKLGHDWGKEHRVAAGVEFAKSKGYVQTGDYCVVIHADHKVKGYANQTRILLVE

As to `NC(=O)c1ncn(C2OC(CO)C(O)C2O)n1` (centres undefined), the result in assay [1] was inactive.

In the case of `O=CCCCC=O`, the Potency in assay [2] was 15.8 µM (active); in assay [6], 50.1 µM (active); in assay [10], 39.8 µM (active); in [11], 25.1 µM (active); in [12], 25.1 µM (active). For the same compound, the Potency entry in assay [3] and in [9] was “inactive” in each case. Further, the compound was called inactive in [4], in assay [5], in assay [7] and in assay [8].

With `C[C@@H]1CCC2[C@@H](C)[C@@H](O)O[C@@H]3O[C@@]4(C)CC[C@@H]1[C@@]23OO4` (some centres undefined), in assay [1], the compound was classed as inactive.

Consider `CCOc1ccc2c(c1)C(C)=CC(C)(C)N2`, for which the Potency result in [2], in assay [3], in assay [14], in assay [10], in assay [11] and in assay [15] was “inactive” each time. In assay [12], the Potency entry was “inactive”. Further, the outcome in assay [1], in assay [13], in assay [4], in assay [5], in assay [7] and in [8] was inactive.

`Nc1c(Br)cc(Br)cc1CNC1CCC(O)CC1` (centres undefined): the outcome in assay [1] was inactive.

In the case of `CN=C(NC#N)Nc1ccc(C2=NNC(=O)C[C@@H]2C)cc1`, the compound was classed as inactive in [16], in assay [17], in [18], in [19] and in [20].

For the compound `IC(I)I`, the Potency result in assay [2], in [3], in assay [14], in assay [6], in assay [9] and in [10] was “inactive” in each case. The Potency result in assay [11], in assay [15] and in assay [12] was “inactive” in each case. The call in assay [13], in assay [4], in assay [5], in assay [7] and in [8] was inactive.

As for `O=C(O)CN(CCN(CC(=O)O)CC(=O)O)CC(=O)O`, the call in assay [1] was inactive.

Consider `CC(C)=O`, for which the Potency result in [2], in assay [3], in assay [14], in assay [6], in assay [9] and in [10] was “inactive” in each case. The Potency entry in [11], in [15] and in [12] was “inactive” in each case. The compound was classed as inactive in assay [13], in assay [4], in [5], in assay [7] and in [8].

As for `CCC(=O)NCCC1CCc2ccc3c(c21)CCO3` (centres undefined), the compound was classed as inactive in [1].

For `O=S(=O)(O)O`, the Potency result in [2], in assay [3], in assay [14], in assay [6], in assay [9] and in assay [10] was “inactive” in each case. For the same compound, the Potency result in assay [11], in assay [15] and in assay [12] was “inactive” in each case. For the same compound, the call in [13], in assay [4], in assay [5], in assay [7] and in assay [8] was inactive.

For `O=C(O)CCC(=O)C(=O)O`, the Potency entry in assay [2], in assay [3], in [14], in assay [6], in [9] and in assay [10] was “inactive” in each case. Besides, the Potency entry in assay [11], in assay [15] and in [12] was “inactive” each time. For the same compound, the result in assay [13], in assay [4], in assay [5], in [7] and in [8] was inactive.

Consider `CC(C(=O)O)c1ccc(N2Cc3ccccc3C2=O)cc1` (centres undefined), for which, in assay [1], the call was inactive.

In the case of `CC1=C(/C=C/C(C)=C/C=C/C(C)=C/C=C/C=C(C)/C=C/C=C(C)/C=C/C2=C(C)C(=O)CCC2(C)C)C(C)(C)CCC1=O`, the compound was called inactive in assay [1].

As for `CCCC(=O)Nc1ncnc2c1ncn2C1OC2COP(=O)(O)OC2C1OC(=O)CCC` (centres undefined), the outcome in assay [1] was inactive.

As to `Nc1ccn([C@H]2CS[C@@H](CO)O2)c(=O)n1`, the Potency entry in assay [2], in assay [3], in assay [14], in assay [6], in assay [9] and in assay [10] was “inactive” throughout. For the same compound, the Potency entry in assay [11], in assay [15] and in [12] was “inactive” in each case. Moreover, the compound was called inactive in [13], in assay [4], in assay [5], in [7] and in assay [8].

Take `CC[N+](C)(C)Cc1ccccc1Br`: the compound was classed as inactive in assay [19] and in assay [20].
